“And” between values parts separate entries of the source, which are not always exact repeats. Equal entries are not always repeated. Structures can show the parent of a compound that is named as a salt.
Experiments:
Test in all cases: cell viability relative to vehicle control; higher = less cytotoxic
Settings in all cases: 10 µM
K562 = system: K562
Outline: (§1)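 CRISPR-edited SRSF2 P95 mutant and isogenic wild-type clones of four leukaemia lines were screened against Selleck bioactive, kinase and epigenetic probe libraries, with identity-inconsistent compounds removed. Compounds were acoustically dispensed into 384-well plates at a single 10 µM dose, with 2000 cells in 50 µL medium per well. After 48 h, supernatant was removed and CellTiter-Glo luminescence was read. Viability was expressed as percent of the on-plate DMSO vehicle control, analysed in Genedata Screener.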

MARIMO = system: MARIMO
Outline: as §1

MOLM14 = system: MOLM14
Outline: as §1

OCI-AML2 = system: OCI-AML2
Outline: as §1

Compound | cell viability (K562; SRSF2 genotype: SRSF2 P95H/wt) | cell viability (K562; SRSF2 genotype: SRSF2 wt/wt) | cell viability (MARIMO; SRSF2 genotype: SRSF2 P95H/wt) | cell viability (MARIMO; SRSF2 genotype: SRSF2 wt/wt) | cell viability (MOLM14; SRSF2 genotype: SRSF2 P95H/wt) | cell viability (MOLM14; SRSF2 genotype: SRSF2 wt/wt) | cell viability (OCI-AML2; SRSF2 genotype: P95H/wt) | cell viability (OCI-AML2; SRSF2 genotype: wt/wt)
Cc1cc(C)c(/C=C2\C(=O)Nc3ccccc32)[nH]1 [Semaxanib (SU5416)] | 102% and 103% | 105% | 88.3% | 97.4% | 20% | 19.8% | 28.1% | 39.9%
CC(=O)O[C@H](CC=C(C)C)C1=CC(=O)c2c(O)ccc(O)c2C1=O [Acetylshikonin] | 4.63% and 1.27% | 1.38% | 0.73% | 0.66% | 0.73% | 0.53% | 0.72% | 0.59%
Nc1ccc2ncnc(NCCc3ccc(Oc4ccccc4)cc3)c2c1 | 68.5% and 56.3% | 67.6% | 62.7% | 58.3% | 69.8% | 63.6% | 52.3% | 51.5%
COc1ccc(-c2oc3c(CC=C(C)C)c(O)cc(O)c3c(=O)c2O[C@@H]2O[C@@H](C)[C@H](O)[C@@H](O)[C@H]2O)cc1 [Baohuoside I] | 101% and 98.2% | 90.4% | 94.6% | 107% | 87.8% | 88.5% | 101% | 107%
CCOC(=O)C=Cc1ccc(OC)cc1 [Ethyl 4-Methoxycinnamate] | 86% and 83.2% | 80% | 81.3% | 88.4% | 83.9% | 84.5% | 84.6% | 83.5%
COc1cn(-c2ccc(-n3cccn3)cc2F)nc(-c2ccnn2-c2ccccc2)c1=O | 103% and 105% | 99.9% | 97.5% | 113% | 107% | 107% | 106% | 117%
CCCCCCCCCCCCCCCC(=O)OCC(O)C1OC(=O)C(O)=C1O [L-Ascorbyl 6-palmitate] | 103% and 102% | 98.7% | 107% | 121% | 106% | 109% | 103% | 106%
OC[C@H]1O[C@@](CO)(OC[C@@]2(O[C@H]3O[C@H](CO)[C@@H](O)[C@H](O)[C@H]3O)O[C@H](CO)[C@@H](O)[C@@H]2O)[C@@H](O)[C@@H]1O [1-Kestose] | 118% and 105% | 110% | 105% | 99.2% | 99% | 110% | 106% | 112%
Cc1nc(=O)c2cc(CN(C)c3ccc(C(=O)N[C@@H](CCC(=O)O)C(=O)O)s3)ccc2[nH]1 [Raltitrexed (Tomudex)] | 94.9% and 108% | 58.7% | 94.3% | 105% | 104% | 80.6% | 106% | 118%
CCS(=O)(=O)CCn1c([N+](=O)[O-])cnc1C [Tinidazole] | 96.7% and 92.4% | 100% | 96.6% | 97.2% | 95.1% | 98.2% | 102% | 102%
CC(=O)O[C@H]1C[C@@]2(C)[C@@H](C[C@@H](O)[C@H]3[C@@]4(C)CC[C@@H](O)[C@@H](C)[C@@H]4CC[C@@]32C)/C1=C(\CCC=C(C)C)C(=O)O [Fusidate Sodium] | 101% and 95.3% | 102% | 102% | 104% | 102% | 100% | 94.7% | 108%
NC1=N[C@@](c2cccc(-c3cncnc3)c2)(c2ccnc(C(F)F)c2)c2cccc(F)c21 | 76.9% and 74.8% | 81.4% | 80.1% | 95.2% | 85.7% | 84.1% | 71.1% | 71.3%
O=c1[nH]cnc2nc[nH]c12 [Hypoxanthine] | 98.8% and 108% | 96.8% | 101% | 116% | 103% | 115% | 103% | 105%
C[C@@]1(c2cc(-c3cncnc3)c(F)cc2F)CCSC(N)=N1 | 100% and 99.9% | 100% | 104% | 105% | 92.2% | 102% | 100% | 99.2%
CC(C)=CCC[C@](C)(O[C@@H]1O[C@H](CO[C@@H]2O[C@H](CO)[C@@H](O)[C@H](O)[C@H]2O)[C@@H](O)[C@H](O)[C@H]1O)[C@H]1CC[C@]2(C)[C@@H]1[C@H](O)C[C@@H]1[C@@]3(C)CC[C@H](O[C@@H]4O[C@H](CO)[C@@H](O)[C@H](O)[C@H]4O)C(C)(C)[C@@H]3CC[C@]12C [Gypenoside XVII] | 112% and 100% | 109% | 108% | 103% | 110% | 106% | 106% | 106%
COC1=C2C[C@@H](C)C[C@H](OC)[C@H](O)[C@@H](C)/C=C(\C)[C@H](OC(N)=O)[C@@H](OC)/C=C\C=C(/C)C(=O)NC(=CC1=O)C2=O [Geldanamycin] | 15.4% and 22.8% | 24.4% | 26.4% | 19.1% | 1.24% | 1.11% | 1.59% | 10.6%
COc1ccc(-c2oc3c(CC=C(C)C)c(O[C@@H]4O[C@H](CO)[C@@H](O)[C@H](O)[C@H]4O)cc(O)c3c(=O)c2O[C@@H]2O[C@@H](C)[C@H](O)[C@@H](O)[C@H]2O[C@@H]2O[C@@H](C)[C@H](O)[C@@H](O)[C@H]2O)cc1 [Epmedin C] | 104% and 108% | 106% | 100% | 103% | 107% | 105% | 103% | 107%
O=C(O)c1ccco1 [2-Furoic acid] | 95.7% and 95.1% | 103% | 95.9% | 108% | 98.5% | 101% | 97.5% | 102%
COC(=O)C1=C(C)NC(C)=C(C(=O)OCC(C)C)C1c1ccccc1[N+](=O)[O-] (stereo not drawn) [Nisoldipine] | 80.1% and 83.8% | 80.3% | 56.3% | 58.6% | 41.7% | 34.7% | 41.2% | 55.3%
CC(C)(C)C[C@@H]1N[C@@H](C(=O)N[C@H]2CC[C@H](O)CC2)[C@H](c2cccc(Cl)c2F)[C@]12C(=O)Nc1cc(Cl)ccc12 | 76.2% and 81.8% | 74.8% | 84.9% | 83.6% | 0.31% | 0.33% | 0.34% | 8.97%
Nc1ncn([C@H]2C[C@H](O)[C@@H](CO)O2)c(=O)n1 [Decitabine] | 77.9% and 88.9% | 80.9% | 69.5% | 73.8% | 47.4% | 39.7% | 54.4% | 58.2%

Compound | cell viability (K562; SRSF2 genotype: SRSF2 P95H/wt) | cell viability (K562; SRSF2 genotype: SRSF2 wt/wt) | cell viability (MARIMO; SRSF2 genotype: SRSF2 P95H/wt) | cell viability (MARIMO; SRSF2 genotype: SRSF2 wt/wt) | cell viability (MOLM14; SRSF2 genotype: SRSF2 P95H/wt) | cell viability (MOLM14; SRSF2 genotype: SRSF2 wt/wt) | cell viability (OCI-AML2; SRSF2 genotype: P95H/wt) | cell viability (OCI-AML2; SRSF2 genotype: wt/wt)
Nc1nc(Cl)nc2c1ncn2[C@@H]1O[C@H](CO)[C@@H](O)[C@@H]1F [Clofarabine] | 96.7% and 113% | 105% | 11.5% | 8.77% | 2.95% | 0.83% | 5.47% | 4.64%
CNCC[C@@H](Oc1ccccc1C)c1ccccc1 [Atomoxetine HCl] | 111% and 112% | 108% | 100% | 94.9% | 101% | 106% | 115% | 94.6%
NS(=O)(=O)c1ccccc1 [Benzenesulfonamide] | 100% and 106% | 109% | 97.9% | 109% | 96.5% | 106% | 107% | 91.7%
O=C1C[C@@H](c2ccc(O[C@@H]3O[C@H](CO)[C@@H](O)[C@H](O)[C@H]3O)cc2)Oc2cc(O)ccc21 [Liquiritin] | 92.3% and 81.1% | 83.8% | 83.3% | 90.1% | 86.4% | 89% | 96.5% | 91.4%
COc1ccc(C[C@@H]2c3cc(Oc4cc(C[C@@H]5c6cc(OC)c(OC)cc6CCN5C)ccc4O)c(OC)cc3CCN2C)cc1 [Neferine] | 109% and 107% | 99% | 104% | 120% | 106% | 109% | 102% | 102%
CC(=O)N[C@@H](CC(C)C)C(=O)N[C@@H](CC(C)C)C(=O)N[C@H](C=O)CCCNC(=N)N [Leupeptin Hemisulfate] | 94.1% and 83.4% | 86.2% | 90.8% | 97.3% | 85.8% | 90.1% | 97.4% | 97.7%
CN1CCC[C@@H]1CCO[C@](C)(c1ccccc1)c1ccc(Cl)cc1 [Clemastine Fumarate] | 83.6% and 82.3% | 81.6% | 74.2% | 77.3% | 71.3% | 78.4% | 81.7% | 78.8%
CC#CC(=O)Nc1ccc2ncnc(Nc3cccc(Br)c3)c2c1 | 7.91% and 17.6% | 20.9% | 34.7% | 35.5% | 0.84% | 1.92% | 1.61% | 6.95%
Cn1cc(-c2ccc3nnc(C(F)(F)c4ccc5ncccc5c4)n3n2)cn1 | 94.1% and 97.8% | 98.8% | 102% | 105% | 96% | 99.2% | 86.9% | 89.6%
CCCCCCCCCCCCCc1cccc(O)c1C(=O)O [Ginkgolic Acid (C130)] | 108% and 100% | 108% | 103% | 107% | 104% | 110% | 102% | 103%
CC1(C)[C@@H](O[C@H]2O[C@H](C(=O)O)[C@@H](O)[C@H](O)[C@H]2O[C@@H]2O[C@H](C(=O)O)[C@@H](O)[C@H](O)[C@H]2O)CC[C@]2(C)[C@H]3C(=O)C=C4[C@@H]5C[C@@](C)(C(=O)O)CC[C@]5(C)CC[C@@]4(C)[C@]3(C)CC[C@@H]12 [Ammonium Glycyrrhizate] | 97.4% and 102% | 99.3% | 101% | 101% | 106% | 98.9% | 106% | 99%
CC1(C)O[C@H]2CC(=O)OC[C@]23[C@H]2CC[C@@]4(C)[C@H](c5ccoc5)OC(=O)[C@H]5O[C@]54[C@]2(C)C(=O)C[C@@H]13 [Limonin] | 98% and 110% | 109% | 97.3% | 109% | 102% | 109% | 111% | 102%
O=C(c1ccc(Nc2nccc(-c3cc4ccccc4s3)n2)cc1)N1CCC(N2CCCC2)CC1 | 1.53% and 1.22% | 1.15% | 0.47% | 0.54% | 0.29% | 0.3% | 0.25% | 0.35%
FC(F)(F)c1ccc(/C=C/c2nc(COc3ccc(CCCCn4ccnn4)cc3)co2)cc1 [Mubritinib (TAK 165)] | 68.1% and 58.5% | 56.7% | 67.2% | 61.8% | 70.1% | 55.5% | 49.2% | 47%
O=c1ccc2ccc(OCCCCN3CCN(c4cccc5sccc45)CC3)cc2[nH]1 [Brexpiprazole] | 37.4% and 28.9% | 60.1% | 43.1% | 39.2% | 33% | 23.4% | 15.4% | 21.6%
N/N=c1\[nH][nH]/c(=N\N)c2ccccc12 [Dihydralazine sulphate] | 93.9% and 93.2% | 95.5% | 95.3% | 94.3% | 106% | 103% | 93% | 95.4%
O=C(N/N=C/c1cc(O)c(O)cc1O)c1cc2ccccc2cc1O [Dyngo-4a] | 78.9% and 81.5% | 78% | 67.3% | 89.5% | 64.9% | 72% | 85.1% | 79.3%
NC(=O)c1cccc2cn(-c3ccc(C4CCCNC4)cc3)nc12 (stereo not drawn) [MK-4827(Niraparib)] | 102% and 104% | 86.9% | 40.9% | 57.4% | 25.2% | 8.96% | 45.3% | 51.5%
O=C(Nc1cccc2cccnc12)c1ccc(N2C(=O)C3C4C=CC(C4)C3C2=O)cc1 (stereo not drawn) [IWR-1-endo] | 95.8% and 94% | 101% | 100% | 103% | 111% | 118% | 97.9% | 98.8%
O=C(Nc1c[nH]nc1-c1nc2ccc(CN3CCOCC3)cc2[nH]1)NC1CC1 | 26.9% and 28.6% | 15.8% | 6.33% | 2.59% | 1.54% | 0.83% | 2.98% | 15.3%

Reference: the supplement of paper PMC10981050
